Values joined by “and” are separate entries in the source; they are usually repeats but may differ in a detail not shown here. Equal values may be shown once.
The molecules below were run on Plasmodium falciparum (assay: GSK_TCMDC: Inhibition of Plasmodium falciparum 3D7 in whole red blood cells, using parasite LDH activity as an index of growth. Test compounds present at 2uM).
Type: functional

| Structure (SMILES) | Inhibition |
| --- | --- |
| COC(=O)c1ccc(CC(C)NCC(O)c2cccc3ccccc23)cc1 (stereo unspecified) | 96% |
| O=[N+]([O-])c1ccc(Oc2c(Cl)cc(S(=O)(=O)NC3CCC(CN4CCC(c5c[nH]c6ccccc56)CC4)CC3)cc2Cl)c(Cl)c1 (stereo unspecified) | 100% |
| COC(=O)CN(C(=O)/C=C/c1ccc(Cl)c(Cl)c1)C1CCC(CN2CCC(c3c[nH]c4ccccc34)CC2)CC1 (stereo unspecified) | 100% |

Each molecule was assayed on Plasmodium falciparum (assay: GSK_TCMDC: Inhibition of Plasmodium falciparum Dd2 in whole red blood cells, using parasite LDH activity as an index of growth. Test compounds present at 2uM).
Type: functional

| Structure (SMILES) | Inhibition |
| --- | --- |
| O=C(NCc1ccccc1)c1nn(CCCN2CCC3(CC2)C(=O)NCN3c2ccccc2)cc1-c1ccc(Cl)c(Cl)c1 | 21% |
| Br.CC(Cc1ccc(SC(C)(C)C)cc1)NCC(O)c1cccc(Cl)c1 (stereo unspecified) | 99% |
| CC(Cc1ccc([N+](=O)[O-])cc1)NCC(O)c1cccc(C(F)(F)F)c1 (stereo unspecified) | 92% |
| Cc1cccc(C(=O)Nc2ccnc(N(C)C3CCN(CC(C)C)CC3)c2)c1.O=C(O)C(F)(F)F | 6% |
| CC(C)CNCc1cccc(-c2ccccc2CN(C(=O)Nc2ccccc2)C2CCN(Cc3ccccc3)CC2)c1.O=C(O)C(F)(F)F | 68% |
| CC[C@H]1CN2CC[C@H]1C[C@H]2[C@H](O)c1cc(-c2ccc(F)cc2)nc2ccc(OC)cc12.Cl | 98% |
| COc1ccc(O)c(CN2CCN(c3cc(C)ccc3C)CC2)c1 | 86% |
| Cn1nc(-c2ccc(S(=O)(=O)NC3CCC(CN4CCC(c5c[nH]c6ccccc56)CC4)CC3)s2)cc1C(F)(F)F (stereo unspecified) | 24% and 29% |
| N#Cc1c(Cl)cccc1Oc1ccc(S(=O)(=O)NC2CCC(CN3CCC(c4c[nH]c5ccccc45)CC3)CC2)cc1 (stereo unspecified) | 36% and 16% |
| CN(C)CCCn1cc(C(=O)OC2CC3CCC(C2)N3C)c2cc(-c3ccccc3)ccc21.Cl (stereo unspecified) | 96% |
| COc1ccc(C(=O)C2CC2CN2CC=C(c3c[nH]c4ccc(OC)nc34)CC2)cc1 (stereo unspecified) | 91% |
| O=C(NC1CCC(CN2CCC(c3c[nH]c4ccccc34)CC2)CC1)c1cnn(-c2ccccc2)c1-c1ccccc1Cl (stereo unspecified) | 11% |
| CC(C)c1ccc(C=CC(=O)NC2CCC(CN3CCC(c4c[nH]c5ccccc45)CC3)CC2)cc1 (stereo unspecified) | 85% |
| CC(=O)Nc1ccc(CN2CCC(N(C)c3cc(NC(=O)c4cccs4)ccn3)CC2)cc1.O=C(O)C(F)(F)F | 43% |
| O=C(O)C(F)(F)F.O=C(c1cccs1)N(Cc1cccc(-c2ccc(CNC3CCCC3)cc2)c1)C1CCN(Cc2ccccc2)CC1 | 74% |
| COc1cc(/C=C/C(=O)NC2CCC(CN3CCC(c4c[nH]c5ccccc45)CC3)CC2)ccc1O (stereo unspecified) | 45% and 44% |
| Cc1cc(N(C)C2CCN(C)CC2)nc(Nc2ccc(Cl)cc2)n1 | 90% |
| CC(C)(C)c1ccc(Cn2nc(C(=O)N3CCN(C(=O)C4CCCO4)CC3)c3ccccc32)cc1 (stereo unspecified) | 83% |
| COc1ccc(CC(C)NCC(O)c2cccc(Cl)c2)cc1C (stereo unspecified) | 78% |

| Structure (SMILES) | Inhibition |
| --- | --- |
| O=C(Nc1ccc(Oc2ccccc2)cc1)NC1CCC(CN2CCC(c3c[nH]c4ccccc34)CC2)CC1 (stereo unspecified) | 97% |
| COc1ccc(CC(C)NCC(O)c2ccc(Cl)c(Cl)c2)cc1 (stereo unspecified) | 96% |
| CC[C@H]1CN2CC[C@@H]1C[C@H]2[C@H](O)c1cc(N2CCC(O)(c3ccc(Cl)cc3)CC2)nc2ccc(OC)cc12 | 98% |
| CN(C)CCCOc1ccc(CN2CCC(c3c[nH]c4ccc(NCC5CCCCC5)cc34)CC2)cc1.O=C(O)C(F)(F)F | 99% |
| O=C(c1cc(C(=O)NCc2ccc(Cl)cc2)c(=O)n(Cc2ccc(Cl)cc2)c1)c1cc(F)ccc1O | 2% |
| O=c1c2ccccc2nc(/C=C/c2ccc([N+](=O)[O-])cc2)n1-c1ccccn1 | 96% |
| Br.COC(=O)c1ccc(CC(C)NCC(O)c2cccc(SC(F)(F)F)c2)cc1 (stereo unspecified) | 72% |
| O=C(/C=C/c1ccc(Cl)c(Cl)c1)NCC1CCC(CN2CCC(c3c[nH]c4ccccc34)CC2)CC1 (stereo unspecified) | 93% |
| CC(C)CNCc1cccc(-c2cccc(CN(C(=O)Nc3ccccc3)C3CCN(Cc4ccccc4)CC3)c2)c1.O=C(O)C(F)(F)F | 89% |
| COc1cc(C=CC(=O)N2CCC(CN3CCC(c4c[nH]c5ccccc45)CC3)CC2)cc(OC)c1 | 8% |
| CC(=O)N(Cc1ccc(-c2ccc(CNCCc3ccccc3)cc2)cc1)C1CCN(Cc2ccccc2)CC1.O=C(O)C(F)(F)F | 15% |
| O=c1n[n+](C2CCCCC2)[n-]o1 | 82% |
| CN(c1cc(NC(=O)c2ccccc2)ccn1)C1CCN(Cc2cccc(F)c2)CC1.O=C(O)C(F)(F)F | 94% |
| CCOc1ccc(Br)cc1/C=C/C(=O)Nc1ccc2c(c1)C1CCC2N1C.O=C(O)C(F)(F)F (stereo unspecified) | 26% |
| Cc1cc(C(=O)NC2CCN(CC3(c4ccc(Cl)cc4)CCC3)CC2)on1 | 95% |
| CNC(=O)c1ccc2[nH]cc(C3CCN(CC4CCC(NC(=O)/C=C/c5ccc(Cl)c(Cl)c5)CC4)CC3)c2c1 (stereo unspecified) | 90% |
| COC(=O)c1ccc(CC(C)NCC(O)c2cccc3ccccc23)cc1 (stereo unspecified) | 82% |
| O=[N+]([O-])c1ccc(Oc2c(Cl)cc(S(=O)(=O)NC3CCC(CN4CCC(c5c[nH]c6ccccc56)CC4)CC3)cc2Cl)c(Cl)c1 (stereo unspecified) | 64% |
| COC(=O)CN(C(=O)/C=C/c1ccc(Cl)c(Cl)c1)C1CCC(CN2CCC(c3c[nH]c4ccccc34)CC2)CC1 (stereo unspecified) | 69% |
